Experimental findings from PubChem BioAssay are described below.

Records with an inconclusive call do not appear. Activity calls are given as the source filed them. Unless noted, cut-off not given; nearly all actives show AC50 up to about 30 µM.

Usually AC50 stands for the concentration at which the activity in the assay is half-maximal.

One experiment in a line: growth inhibition of DIPG glioma cells, dose response, cell-based, SU-DIPG-XVII, MIPE5.0, CellTiter-Glo, qHTS (AID 1347060; cut-off not given, nearly all actives have AC50 up to about 26 µM;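 on AC50: cells exposed to compound for 48 hours before viability readout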). Particulars: SU-DIPG-XVII viability, CellTiter-Glo ATP luminescence.
As for `CNC(=O)c1cc(COc2nnc(Nc3ccc(Cl)cc3)c3ccoc23)ccn1`, the AC50 is 16.6 µM (active).

Turning to `COc1cc2ncnc(Nc3cccc(Cl)c3)c2cc1OC`, the AC50 is 13.2 µM (active).

Regarding `CS(=O)(=O)N1CCc2c(-c3cnc(N)nc3)nc(N3CCOCC3)nc21`, the AC50 was 1.86 µM (active).

Regarding `Nc1ccn([C@@H]2O[C@H](CO)[C@@H](O)C2(F)F)c(=O)n1`, the AC50 is 0.0186 µM (active).

Turning to `CC(=O)Oc1cc2c(s1)CCN(C(C(=O)C1CC1)c1ccccc1F)C2` (stereo not drawn), the call was inactive.

Turning to `CCCCNc1ncc(-c2ccc(CN3CCOCC3)cn2)c(NC2CCC(O)CC2)n1` (stereo not drawn), the AC50 was 2.57 µM (active).

In the case of `O=C1NC(=O)[C@@H](c2cn3c4c(cccc24)CCC3)[C@@H]1c1c[nH]c2ccccc12`, the AC50 was 1.05 µM (active).

As for `N#Cc1c(N)nc(N)nc1N[C@H](c1nc2c(F)ccc(Cl)c2c(=O)n1-c1cccnc1)C1CC1`, the AC50 is 18.6 µM (active).

A further experiment can be described thus: growth inhibition of DIPG glioma cells, dose response, cell-based, SU-DIPG-IV, MIPE4.0, CellTiter-Glo, qHTS (AID 1347063).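 Further: compound exposure lasted 48 hours before the viability readout.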 As to conditions: SU-DIPG-IV viability, CellTiter-Glo ATP luminescence. (ATP-based viability assays read luminescence as a measure of living cells.)
As to `Clc1ccc2ncc(-c3cccc(NC4CNC4)n3)n2c1`, the AC50 is 26.4 µM (active).

As for `CC[C@H](CC#N)OC(=O)N[C@@H](C)c1cccc(NC(=O)Nc2ccc(-c3cnco3)c(OC)c2)c1`, the concentration at half-maximal activity (AC50) was 1.32 µM (active).

As to `N#C/C(=C1/Nc2ccccc2S1)c1ccnc(OCc2ccc(CN3CCOCC3)cc2)n1`, the AC50 was 0.0209 µM (active).

In the case of `CN1c2ccccc2C(=O)N2CCc3c([nH]c4ccccc34)C21` (stereo not drawn), the outcome was inactive.

`O=c1ccn([C@@H]2O[C@H](CO)[C@@H](O)[C@@H]2F)c(=O)[nH]1`: the outcome was inactive.

As for `CCNC(=O)Nc1ccc(-c2nc3c(c(N4CCOC[C@@H]4C)n2)CCN(C2COC2)C3)cc1`, the AC50 is 0.332 µM (active).

Turning to `O=C(Nc1nc2cccc(-c3ccc(CN4CCS(=O)(=O)CC4)cc3)n2n1)C1CC1`, the AC50 was 29.6 µM (active).

In the case of `CNC(=O)c1cc(Oc2ccc(NC(=O)Nc3ccc(Cl)c(C(F)(F)F)c3)c(F)c2)ccn1`, the AC50 is 13.2 µM (active).

With `O=C1[C@H](Cc2ccc(O)cc2)N2C(=O)CCN(C(=O)NCc3ccccc3)[C@H]2CN1Cc1cccc2ccccc12`, the AC50 was 3.72 µM (active).

For the compound `CC(C)=CCC/C(C)=C/CC/C(C)=C/CSc1ccccc1C(=O)O`, the AC50 was 0.526 µM (active).

Consider `Nc1cccc(-c2cc3c(Oc4cccc(O)c4)ncnc3[nH]2)c1`, for which the AC50 is 11.8 µM (active).

For `COc1ccc(-c2cc3nccn3c(Nc3ncccc3C(N)=O)n2)cc1OC`, the AC50 was 3.32 µM (active).

For `CO[C@@H]1[C@@H](O)[C@H](O)[C@@H](n2c3c(Cl)cccc3c3c4c(c5c6cccc(Cl)c6[nH]c5c32)C(=O)NC4=O)O[C@H]1CO`, the AC50 is 0.209 µM (active).

Consider `OCCn1cc(-c2ccc3c(c2)CC/C3=N\O)c(-c2ccncc2)n1`, for which the outcome was inactive.

`CN(C)CC(=O)N1CCC(c2ccc(NC(=O)c3ncc(C#N)[nH]3)c(C3=CCCCC3)c2)CC1`: the AC50 was 20.9 µM (active).

As for `CCC(=C/[C@H](C)C/C=C/C(C)=C/[C@@H](C)C(=O)[C@@H](C)[C@H](O)[C@@H](C)C/C(C)=C/C(=O)O)/C=C/[C@@H]1OC(=O)C=C[C@@H]1C`, the AC50 is 0.0139 µM (active).

Consider `N#Cc1ccc(COC[C@H]2O[C@@H](n3c(NCc4ccc(Cl)c(Cl)c4)nc4c(N)ncnc43)[C@H](O)[C@@H]2O)cc1`, for which the AC50 is 2.35 µM (active).

With `CC(C)(O)CC(=O)NCCn1ccc2ncnc(Nc3ccc(Oc4cccc(C(F)(F)F)c4)c(Cl)c3)c21`, the AC50 is 26.4 µM (active).

Regarding `CNc1nccc(-c2cccnc2Oc2cc(C(=O)Nc3cccc(C(F)(F)F)c3)ccc2C)n1`, the AC50 was 13.2 µM (active).

On to `CC[C@@H]([C@H](C)O)n1ncn(-c2ccc(N3CCN(c4ccc(OCC5CO[C@@](Cn6cncn6)(c6ccc(F)cc6F)C5)cc4)CC3)cc2)c1=O` (stereo partly drawn), for which the AC50 was 14.8 µM (active).

Regarding `CNc1nc(Nc2ccc(C(=O)N3CCOCC3)cc2OC)ncc1Cl`, the result was inactive.

Turning to `O=C(CCCCCCC(=O)Nc1ccc([C@H]2O[C@@H](CSc3nc(-c4ccccc4)c(-c4ccccc4)o3)C[C@@H](c3ccc(CO)cc3)O2)cc1)NO`, the AC50 is 13.2 µM (active).

As to `CNC(=O)c1cc(COc2nnc(Nc3ccc(Cl)cc3)c3ccoc23)ccn1`, the AC50 was 20.9 µM (active).

As for `COc1cc2ncnc(Nc3cccc(Cl)c3)c2cc1OC`, the AC50 was 18.7 µM (active).

For the compound `CS(=O)(=O)N1CCc2c(-c3cnc(N)nc3)nc(N3CCOCC3)nc21`, the half-maximal activity concentration (AC50) is 0.148 µM (active).

In the case of `Nc1ccn([C@@H]2O[C@H](CO)[C@@H](O)C2(F)F)c(=O)n1`, the AC50 was 0.526 µM (active).

For the compound `CC(=O)Oc1cc2c(s1)CCN(C(C(=O)C1CC1)c1ccccc1F)C2` (stereo not drawn), the AC50 is 16.6 µM (active).

`O=C1NC(=O)[C@@H](c2cn3c4c(cccc24)CCC3)[C@@H]1c1c[nH]c2ccccc12`: the AC50 was 13.2 µM (active).

A short description of the next experiment: growth inhibition of DIPG glioma cells, dose response, cell-based, SU-DIPG-XIII, MIPE5.0, CellTiter-Glo, qHTS (AID 1347064; cut-off not given, nearly all actives have AC50 up to about 23 µM;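 on AC50: cells exposed to compound for 48 hours before the viability read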). Particulars: SU-DIPG-XIII viability, CellTiter-Glo ATP luminescence.
As to `N#C/C(=C1/Nc2ccccc2S1)c1ccnc(OCc2ccc(CN3CCOCC3)cc2)n1`, the AC50 is 14.8 µM (active).

As to `C[C@@H]1Cc2c([nH]c3ccccc23)[C@@H](c2c(F)cc(/C=C/C(=O)O)cc2F)N1CC(C)(C)F`, the call was inactive.

Take `CCCc1cc(C)[nH]c(=O)c1CNC(=O)c1cc(-c2ccnc(N3CCN(C)CC3)c2)cc2c1cnn2C(C)C`: the call was inactive.

Turning to `Cc1cc(O)c(-c2ccc([C@@H](C)CN)cc2)c2c1[nH]c(=O)c1sccc12`, the AC50 is 0.148 µM (active).

Take `O=C(O)/C(S)=C/c1ccc(I)cc1`: the compound was classed as inactive.

Take `Nc1cccc(-c2cc3c(Oc4cccc(O)c4)ncnc3[nH]2)c1`: the AC50 is 4.68 µM (active).

Take `COC1=C2C[C@H](C)C[C@H](OC)[C@H](O)[C@@H](C)/C=C(/C)[C@H](OC(N)=O)[C@@H](OC)/C=C\C=C(\C)C(=O)NC(=CC1=O)C2=O`: the AC50 is 0.118 µM (active).

For `COc1ccc(-c2cc3nccn3c(Nc3ncccc3C(N)=O)n2)cc1OC`, the AC50 was 4.68 µM (active).

Take `c1ccc(-c2cc(CCC3CCNCC3)c3ccccc3n2)cc1`: the AC50 is 23.5 µM (active).

With `Nc1ncc(C(=O)NC2CN(C(=O)C3CC3)C2)c2ccc(-c3cccc(F)c3)nc12`, the outcome was inactive.

Turning to `CNc1nccc(-c2cccnc2Oc2cc(C(=O)Nc3cccc(C(F)(F)F)c3)ccc2C)n1`, the AC50 is 5.9 µM (active).

As to `Cc1cc(-c2nc3cc(F)ccc3s2)ccc1NC(=O)[C@@H](N)CCCCN`, the AC50 was 20.9 µM (active).

Consider `CNc1nc(Nc2ccc(C(=O)N3CCOCC3)cc2OC)ncc1Cl`, for which the compound was classed as inactive.

Turning to `O=C(Nc1ccc(OC(F)(F)Cl)cc1)c1cnc(N2CC[C@@H](O)C2)c(-c2ccn[nH]2)c1`, the compound was classed as inactive.

As for `CS(=O)(=O)N1CCc2c(-c3cnc(N)nc3)nc(N3CCOCC3)nc21`, the AC50 was 1.18 µM (active).

For `CCCCNc1ncc(-c2ccc(CN3CCOCC3)cn2)c(NC2CCC(O)CC2)n1` (stereo not drawn), the result was inactive.

As to `N#Cc1c(N)nc(N)nc1N[C@H](c1nc2c(F)ccc(Cl)c2c(=O)n1-c1cccnc1)C1CC1`, the AC50 was 13.2 µM (active).
